40 compounds from PubChem BioAssay (Tox21) can be followed below.

“And” between values parts separate entries of the source, which are not always exact repeats. Equal values may be shown once. Results filed as inconclusive are left out. Unmarked numbers belong to inactive results. The source made the active and inactive calls. Calls follow the shape of the dose curve; as a rule, active = well fitted cell-killing curve with a large enough effect in the repeat runs; inconclusive = weak or mixed curves; inactive = flat fitted curve, though single readings scatter.
% is scaled to controls: 0 for no effect and ±100 for the full control effect.

The assay can be described thus: qHTS RealTime-Glo MT Cell Viability Assay in HepG2 cells - 8 hour (AID 1224873). Also: nearly all actives have a fitted effect of over 55% in size. The note with it: RealTime-Glo luminescence; series mostly up to 76.8 µM. An excerpt:
National Center for Advancing Translational Sciences [NCATS]
NIH Chemical Genomics Center [NCGC]
U.S. Environmental Protection Agency [EPA]
National Institutes of Environmental Health Sciences [NIEHS]
National Toxicology Program [NTP]
U.S. Food and Drug Administration [FDA]
Measure of cell viability is critical in the cell-base assay. Analysis of cell viability is necessary for the characterization of cell responses to cytotoxic drugs and environmental stress. A RealTime-Glo MT Cell Viability Assay to monitor cell viability in real time of continues cell culture during 40 hours of compound treatment was used to screen Tox21 10K library compounds in HepG2 cells. The RealTime-Glo MT Cell Viability Assay is a nonlytic, homogeneous, bioluminescent method to measure cell viability in real time using a simple, plate-based method. The assay involves adding NanoLuc luciferase and a cell-permeant prosubstrate to cells in culture. Viable cells reduce the proprietary prosubstrate to generate a substrate for NanoLuc luciferase. This substrate diffuses from cells into the surrounding culture medium, where it is rapidly used by the NanoLuc Enzyme to produce a luminescent signal. The signal correlates with the number of viable cells, making the assay well suited for cytotoxicity studies.
Tox21 Assay Protocol Summary:
The mixture of HepG2 cell suspension and reagents were dispensed at 600cells/6 ul/well in 1536-well tissue culture treated black solid bottom plates using a Multidrop dispenser. After the assay plates were incubated at a 37 C/5% CO2 incubator for 5 hours, 23 nL of compounds dissolved in DMSO, positive and negative controls was transferred to the assay plate by a pintool work station. The plates were incubated at 37 C for 40 hours. The luminescence intensity were measured at 0h, 8h, 16h, 24h, 32h and 40h time points using ViewLux plate reader during compound treatment.
(In general: Quantitative high-throughput screening tests each substance at several concentrations.)
Turning to `NNc1nncc2ccccc12`, the outcome was inactive.
Same read-out and setting: with `CN(C)CCOCCN(C)C` the entry was “inactive”; with `CC(=O)CC(=O)Nc1ccccc1C`, “inactive”.
Still for that read-out and setting: with `CC(=O)c1ccccc1` the entry was “inactive”; with `CCCCCCCCCCCCc1ccccc1`, “inactive”; with `C[C@H]1C[C@@H]2[C@H]([C@@H](O)C[C@@]3(C)[C@H]2CC[C@]3(O)C(=O)CO)[C@@]2(C)C=CC(=O)C=C12`, “inactive”.
Same read-out and setting: with `CC(C)c1ccc(S(=O)(=O)O)cc1` the entry was “inactive”; with `C=C(C)C(=O)O[C@H]1C[C@@H]2CC[C@@]1(C)C2(C)C`, “inactive”; with `COS(C)(=O)=O`, “inactive”.
Consider `O=C(O)c1cc(=O)c2c(OCC(O)COc3cccc4oc(C(=O)O)cc(=O)c34)cccc2o1`, for which the result was inactive.
On the same count and under the same terms, with `c1ccc(OCCOc2ccccc2)cc1` the entry was “inactive”.
Regarding `CCCCC(CC)COC(=O)CS` (stereo not given), the call was inactive.
On the same count and under the same terms, with `CCCCCOC(C)=O` the entry was “inactive”; with `O=C(O)c1ccc(C(=O)O)cc1`, “inactive”; with `CCCCC(CC)CO` (stereo not given), “inactive”.
With `CCN(CC)CCCC(C)Nc1ccnc2cc(Cl)ccc12` (stereo not given), the viability change, negative = cytotoxic is -1.01% [at 6.97 µM] and -3.34% [at 15.8 µM].
Regarding `CN(C)CCC(c1ccc(Cl)cc1)c1ccccn1` (stereo not given), the call was inactive.
Same read-out and setting: with `Fc1ccc(Br)cc1` the entry was “inactive”; with `C[C@H]1C[C@H]2[C@@H]3CCC4=CC(=O)C=C[C@]4(C)[C@@]3(F)[C@@H](O)C[C@]2(C)[C@@]1(O)C(=O)CO`, “inactive”.
In the case of `O=C(O)c1ccc2c(c1)C(=O)OC2=O`, the compound was classed as inactive.
In the case of `O=c1[nH]c(=O)n([C@H]2CCCO2)cc1F`, the result was inactive.
On to `O=C(O)CCCCCCCCCCC(=O)O`, for which the outcome was inactive.
The same measure, in the same setting: with `CCCCCCOCCO` the entry was “inactive”; with `Cc1cccc(O)c1`, “inactive”; with `OCc1cccnc1`, “inactive”.
On the same count and under the same terms, with `O=C(Oc1ccccc1)c1ccccc1` the entry was “inactive”.
Turning to `CC(C)CC(=O)CC(C)C`, the outcome was inactive.
Same read-out and setting: with `CC(=O)Nc1cccc(O)c1` the entry was “inactive”; with `CC(=O)CC(=O)Nc1ccccc1`, “inactive”.
Same read-out and setting: with `COCCCOc1ccnc(CS(=O)c2nc3ccccc3[nH]2)c1C` (stereo not given) the entry was “inactive”; with `O=C(O)CCCC[C@@H]1SC[C@@H]2NC(=O)N[C@@H]21`, “inactive”.
Same read-out and setting: with `COc1ccc2cc([C@H](C)C(=O)O)ccc2c1` the entry was “inactive”; with `CN(C)CCC(c1ccccc1)c1ccccn1` (stereo not given), “inactive”; with `CCCCC(CC)COC(=O)C(C#N)=C(c1ccccc1)c1ccccc1` (stereo not given), “inactive”.
Regarding `C=CCNC(N)=S`, the result was inactive.
On the same count and under the same terms, with `CCCCCC/C(C=O)=C\c1ccccc1` the entry was “inactive”; with `O=C(O)c1cc(O)c(O)c(O)c1`, “inactive”; with `COc1ccc(Cl)cc1C(=O)NCCc1ccc(S(=O)(=O)NC(=O)NC2CCCCC2)cc1`, “inactive”.
Still for that read-out and setting: with `OCCOCCN1CCN(C2=Nc3ccccc3Sc3ccccc32)CC1` the entry was “inactive”; with `C[Si](O[Si](C)(C)C)O[Si](C)(C)C`, “inactive”.
